Activity calls are given as the source filed them. Rule for the calls: active = hit-call score of the fitted dose curve at least 0.9, where 1 is the maximum; inactive = score below 0.9.
read-out: Macrophage colony-stimulating factor (MCSF), CSF1 (gene 1435); experiment: BSK_hDFCGF_MCSF: BioMAP Diversity Plus: hDFCGF Assay for Macrophage colony-stimulating factor (MCSF) Biomarker Activity (AID 2283060); details: primary human foreskin fibroblasts; actives raise or lower the signal
In short: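 M-CSF levels, determined by ELISA, are taken at 24 h after dosing human skin fibroblasts. Responses in either direction are fitted with DMSO serving as the baseline.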

| SMILES | outcome |
| --- | --- |
| CC(=O)C(C)=CC1C(C)=CCCC1(C)C (configuration not stated) | inactive |
| COc1cc(S(=O)(=O)O)c(C)cc1N=Nc1c(O)ccc2cc(S(=O)(=O)O)ccc12 | inactive |
| O=c1[nH]cc(F)c(=O)[nH]1 | inactive |
| C[Si]1(C)O[Si](C)(C)O[Si](C)(C)O[Si](C)(C)O1 | inactive |

read-out: not listed separately; experiment: BSK_hDFCGF_SRB: Viability Assessment in the BioMAP Diversity Plus: hDFCGF Assay (AID 2283061); details: primary human foreskin fibroblasts;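 note: cells exposed to compound for 24 h before the read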
In short: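 Cells were dosed with test chemical, cultured 24 h, fixed with 10% TCA, then stained with 0.1% SRB and read at 560 nm. The fibroblasts were human foreskin primary cells, and DMSO served as baseline.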

| SMILES | outcome |
| --- | --- |
| COc1cc(C=O)ccc1O | inactive |
| CC=Cc1ccc(O)c(OC)c1 | inactive |
| CCCCCCCCCCO | inactive |
| CC(=O)Oc1ccccc1C(=O)O | inactive |
| CCCCCCCC=O | inactive |
| CCOC(=O)CCC(=O)OCC | inactive |
| O=[N+]([O-])C(CO)(CO)CO | inactive |
| NS(=O)(=O)c1cc2c(cc1Cl)NCNS2(=O)=O | inactive |
| Cc1cc(NC(=O)C(=O)O)cc(C)c1Oc1ccc(O)c2c1CCC2 | inactive |
| Cc1cccc(Nc2cc(Cl)nc(SCC(=O)O)n2)c1C | inactive |
| CC(C)(C)c1cc(O)c(C(C)(C)C)cc1O | inactive |
| CCCCN(CCCC)CCCC | inactive |
| CN1CCCC1=O | inactive |
| CCCCOC(=O)CCCCCCCCC(=O)OCCCC | inactive |
| O=C(O)Cc1ccccc1Nc1c(Cl)cccc1Cl | inactive |
| CCCCCCCCCCC | inactive |
| Nc1ccc2c(c1)C(=O)c1ccccc1C2=O | inactive |
| CCCCCCCCCCCCCCCCCC(=O)O | inactive |
| Nc1ccccc1N | inactive |
| O=C(N[C@@H](Cc1ccccc1)[C@@H](O)C(=O)N1C[C@@H](O)[C@@H](O)C1)c1cc2cc(Cl)ccc2[nH]1 | inactive |
| CCCCCCCCCCCCCCCC | inactive |
| Cc1ccc(N(C)C)cc1 | inactive |
| Cc1c(C(=O)O)c(O)cc2c1C(=O)c1c(O)c([C@@H]3O[C@H](CO)[C@@H](O)[C@H](O)[C@H]3O)c(O)c(O)c1C2=O | inactive |

— PubChem BioAssay (EPA / NIEHS)
